In PubChem BioAssay (NCATS) one finds Potency data, which are given here for 39 compounds.

Molecules are shown by their SMILES. Where “and” joins values, the source holds several entries; their conditions need not be identical. Identical values can stand only once. Inconclusive results are not listed. Calls of active or inactive are those of the source. Calls follow the shape of the dose curve; as a rule, active = well fitted inhibition curve with a large enough effect; inconclusive = small, poorly fitted or top-dose-only effect; inactive = flat fitted curve, though single readings scatter.

What all share (test): qHTS profiling for inhibitors of Plasmodium falciparum proliferation (AID 504749); also: nearly all actives have a fitted effect of over 60% in size
Common to all, as to details: P. falciparum in erythrocytes, SYBR Green DNA, 72 h; series mostly up to 28.7 µM
In general terms: qHTS replaces the single test concentration by a dilution series.

Assay [1] relates to CP315. In short, it runs like this:
(§1)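 Fluorescence of SYBR Green-bound parasite DNA, read at 485/535 nm, served as the growth measure. Infected erythrocytes were cultured with compound 72 h; artemisinin (0.29 uM) and DMSO wells defined the normalization range.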

In assay [2] the test system is CP325. A digest of the protocol:
as §1

The test system of assay [3] is CP329. A digest of the protocol:
as §1

Assay [4] deals with CP335. A digest of the protocol:
as §1

In assay [5] the test system is DFO2036. A digest of the protocol: as §1
Assay [6] deals with DIV14. In short, it runs like this: as §1
Assay [7] deals with DIV17. In short, it runs like this: as §1
The subject of assay [8] is DIV30. In short, it runs like this: as §1
For assay [9], the system named is Dd2. In short, it runs like this:
as §1

Assay [10] relates to ECU. A digest of the protocol:
as §1
Potency is read from the fitted curve at half-maximal effect.

As to `O=C(O)/C=C/C(O)c1ccc(Cl)cc1` (configuration not stated), the Potency entry in assay [1], in assay [2], in [3], in assay [4], in assay [5] and in assay [6] was “inactive” throughout. For the same compound, the Potency result in assay [7], in assay [8], in assay [9] and in assay [10] was “inactive” throughout.

With `N=c1ccn2c(n1)O[C@H]1[C@H](O)[C@@H](CO)O[C@H]12`, the Potency result in assay [1], in assay [2], in assay [3], in [4], in assay [5] and in [6] was “inactive” in each case. Also, the Potency result in [7], in [8], in assay [9] and in assay [10] was “inactive” each time.

Regarding `CCCCCC[C@@H](O)C/C=C\CCCCCCCC(=O)O`, the Potency result in assay [1], in assay [2], in assay [3], in assay [4], in assay [5] and in [6] was “inactive” throughout. Also, the Potency entry in [7], in assay [8], in assay [9] and in assay [10] was “inactive” each time.

Regarding `Cc1ccc(O)c(-n2nc3ccccc3n2)c1`, the Potency entry in [1], in assay [2], in [3], in assay [4], in assay [5] and in [6] was “inactive” each time. For the same compound, the Potency entry in assay [7], in [8], in assay [9] and in [10] was “inactive” each time.

Regarding `CN1[C@@H]2CC[C@H]1CC(OC(c1ccccc1)c1ccccc1)C2` (some centres not stated), the Potency result in assay [1], in assay [2] and in assay [3] was “inactive” each time. The Potency in [5] is 12.6 µM (active); in assay [6], 2.39 µM (active) and 1.9 µM (active); in assay [7], 5.36 µM (active) and 4.26 µM (active); in [9], 6.31 µM (active).

Turning to `O=C(CCN1CCN(CCO)CC1)N1c2ccccc2Sc2ccc(C(F)(F)F)cc21`, the Potency entry in [1] and in assay [3] was “inactive” each time. Also, the Potency in [6] was 9.53 µM (active); in assay [7], 9.53 µM (active); in assay [9], 11.2 µM (active).

Take `CC(=O)[C@]1(O)Cc2c(O)c3c(c(O)c2[C@@H](O[C@H]2C[C@H](N)[C@H](O)[C@H](C)O2)C1)C(=O)c1c(O)cccc1C3=O`: the Potency was 15.1 µM (active) in assay [2]; 5.36 µM (active) in [4]; 7.94 µM (active) in assay [5]; 4.26 µM (active) in assay [6]; 4.78 µM (active) in assay [7]; 3.16 µM (active) in assay [9].

On to `COc1ccc(-c2cc(=S)ss2)cc1`, for which the Potency entry in [1], in [2], in [3], in assay [4], in assay [5] and in assay [6] was “inactive” in each case. In addition, the Potency entry in assay [7] and in [9] was “inactive” throughout. For the same compound, the Potency in assay [10] was 12.6 µM (active).

As to `Nc1cc(-c2ccncc2)c[nH]c1=O`, the Potency entry in assay [1], in assay [2], in [3], in assay [4], in assay [5] and in assay [7] was “inactive” in each case. For the same compound, the Potency entry in assay [8], in assay [9] and in assay [10] was “inactive” in each case.

In the case of `CN1[C@@H]2CC[C@H]1CC(OC(=O)C(CO)c1ccccc1)C2` (some centres not stated), the Potency entry in assay [1], in assay [2], in [3], in assay [4], in [5] and in assay [6] was “inactive” in each case. Besides, the Potency result in assay [7], in assay [9] and in assay [10] was “inactive” in each case.

Turning to `O=C1CN(/N=C/c2ccc(-c3ccc([N+](=O)[O-])cc3)o2)C(=O)N1`, the Potency result in assay [1], in assay [2], in assay [3], in [4], in assay [5] and in assay [8] was “inactive” in each case. Besides, the Potency result in assay [9] and in assay [10] was “inactive” each time.

Consider `Cc1nc2ccccc2n1Cc1ccc(Cl)cc1`, for which the Potency entry in [1], in assay [6], in assay [7], in assay [8] and in assay [9] was “inactive” each time.

Take `O=C(O)Cc1ccc(-c2ccccc2)cc1`: the Potency entry in assay [1], in assay [2], in assay [3], in [5], in [6] and in [7] was “inactive” in each case. Further, the Potency result in assay [8], in [9] and in assay [10] was “inactive” each time.

As to `CN(C)c1ccc(C(=C2C=CC(=[N+](C)C)C=C2)c2ccccc2)cc1`, the Potency in [2] was 12 µM (active); in assay [4] it was 4.78 µM (active); in assay [7], 6.01 µM (active); in assay [9], 11.2 µM (active).

As to `NC(=O)C(c1ccccc1)(c1ccccc1)[C@@H]1CCN(CCc2ccc3c(c2)CCO3)C1`, the Potency entry in [1] and in assay [2] was “inactive” each time. In addition, the Potency in assay [6] is 7.57 µM (active); in assay [7], 10.7 µM (active); in assay [9], 5.01 µM (active).

For `C[S+](CC[C@H](N)C(=O)O)C[C@H]1O[C@@H](n2cnc3c(N)ncnc32)[C@H](O)[C@@H]1O` (some centres not stated), the Potency entry in assay [1], in [2], in assay [3], in assay [4], in assay [6] and in [7] was “inactive” throughout. Besides, the Potency result in assay [8] and in assay [9] was “inactive” throughout.

As for `Cc1cc(O)c2ccccc2c1O`, the Potency result in assay [1], in assay [2], in assay [3], in assay [5], in assay [8] and in assay [10] was “inactive” throughout.

For the compound `COC(=O)C1=C(C)NC(C)=C(C(=O)OCC(C)C)C1c1ccccc1[N+](=O)[O-]` (configuration not stated), the Potency was 12 µM (active) in assay [2], 10.7 µM (active) in [6], 16.9 µM (active) in assay [8] and 10 µM (active) in assay [10].

On to `CN1[C@@H](CC(=O)c2ccccc2)CCC[C@H]1C[C@H](O)c1ccccc1`, for which the Potency entry in [1], in assay [2] and in assay [4] was “inactive” in each case. For the same compound, the Potency in [6] is 13.5 µM (active); in assay [7] it was 10.7 µM (active); in assay [9], 10 µM (active).

`COc1ccc(/C=C/C(=O)Nc2ccccc2C(=O)O)cc1OC`: the Potency result in assay [1], in assay [2], in [3], in [4], in assay [5] and in assay [6] was “inactive” in each case. In addition, the Potency entry in assay [7], in assay [9] and in assay [10] was “inactive” in each case.

As for `O=C(Nc1ccc(C(=O)O)c(O)c1)c1ccccc1`, the Potency entry in assay [1], in assay [2], in assay [3], in assay [4], in assay [5] and in assay [6] was “inactive” each time. The Potency result in assay [8], in assay [9] and in assay [10] was “inactive” in each case.

In the case of `CC(N)C(=O)OC(C)(C)Cc1ccc(Cl)cc1` (configuration not stated), the Potency entry in assay [1] was “inactive”. The Potency in assay [6] was 9.53 µM (active); in assay [7], 8.49 µM (active); in assay [9], 7.94 µM (active).

Turning to `O=C(O)COc1ccc(C(=O)c2cccs2)c(Cl)c1Cl`, the Potency result in assay [1], in assay [2], in assay [3], in [4], in assay [5] and in assay [6] was “inactive” throughout. Moreover, the Potency result in assay [7], in [8], in assay [9] and in assay [10] was “inactive” each time.

Take `Clc1ccccc1-c1nc(-c2ccncc2)no1`: the Potency result in [1], in assay [2], in [3], in assay [4], in [5] and in assay [8] was “inactive” each time. The Potency entry in assay [9] was “inactive”. In addition, the Potency in assay [7] was 15.1 µM (active).

For `CCCC(=O)OC[C@@H](OC(=O)CCC)[C@@H](OC(=O)CCC)[C@H](Cn1c2nc(=O)[nH]c(=O)c-2nc2cc(C)c(C)cc21)OC(=O)CCC`, the Potency result in assay [1], in assay [2], in assay [3], in assay [6] and in assay [8] was “inactive” in each case. Moreover, the Potency in [9] was 11.2 µM (active).

With `COc1cc(/C=C/C(=O)CC(=O)/C=C/c2ccc(O)c(OC)c2)ccc1O`, the Potency in [6] was 16.9 µM (active); in assay [7] it was 13.5 µM (active); in assay [8] it was 13.5 µM (active); in assay [9], 12.6 µM (active); in assay [10], 1 µM (active).

For `COc1cc(CNC(=O)CCCC/C=C/C(C)C)ccc1O`, the Potency result in assay [1], in assay [2], in assay [3], in assay [4], in assay [5] and in assay [6] was “inactive” in each case. Moreover, the Potency result in [7], in [9] and in assay [10] was “inactive” in each case.

As for `O=C(O)c1ccccc1Nc1cccc(C(F)(F)F)c1`, the Potency entry in [1], in assay [2], in assay [3], in [4], in assay [5] and in assay [7] was “inactive” each time. Also, the Potency result in [8], in [9] and in [10] was “inactive” in each case.

Take `O=c1[nH]c2ccccc2n1CCCN1CCN(C(c2ccccc2)c2ccccc2)CC1`: the Potency entry in [1] was “inactive”. For the same compound, the Potency in [6] is 13.5 µM (active); in assay [7], 13.5 µM (active); in assay [9] it was 11.2 µM (active).

Turning to `CCCSc1ccc2nc(NC(=O)OC)[nH]c2c1`, the Potency result in assay [1], in assay [2], in [3], in [4], in assay [5] and in [6] was “inactive” each time. For the same compound, the Potency entry in assay [7], in assay [9] and in assay [10] was “inactive” each time.

In the case of `Cc1ccccc1CNc1ncnc2c1ncn2C1OC(CO)C(O)C1O` (configuration not stated), the Potency result in assay [1], in assay [2], in [3], in [4], in [5] and in [6] was “inactive” throughout. Moreover, the Potency result in assay [7], in assay [8], in assay [9] and in assay [10] was “inactive” each time.

In the case of `Oc1c(Br)cc(Br)c2cccnc12`, the Potency entry in [1], in [2], in [3], in assay [4], in assay [5] and in assay [6] was “inactive” throughout. In addition, the Potency entry in assay [7], in [8], in [9] and in assay [10] was “inactive” each time.

For the compound `c1ccc2sc(SN3CCOCC3)nc2c1`, the Potency entry in assay [1], in assay [2], in assay [3], in assay [4], in assay [5] and in assay [8] was “inactive” each time.

With `O=C(O)c1cc(O)c(O)c(O)c1`, the Potency entry in [1], in assay [2], in assay [3], in assay [5], in assay [8] and in assay [10] was “inactive” throughout.

`COc1cc(/C=C/C(=O)N2CCN(CC(=O)N3CCCC3)CC2)cc(OC)c1OC`: the Potency result in assay [1], in assay [2], in assay [3], in assay [4], in assay [5] and in [9] was “inactive” each time.

As to `O=C(OCc1ccccc1)c1ccccc1`, the Potency entry in assay [1], in [2], in assay [3], in assay [4], in assay [5] and in [6] was “inactive” each time. The Potency result in assay [8], in assay [9] and in assay [10] was “inactive” in each case.

`CCCCC[C@H](O)/C=C/[C@@H]1[C@@H](C/C=C\CCCC(=O)O)[C@@H](O)C[C@H]1O`: the Potency entry in assay [1], in assay [2], in assay [3], in [5], in assay [6] and in assay [7] was “inactive” throughout. Also, the Potency result in assay [8], in assay [9] and in assay [10] was “inactive” each time.

In the case of `CCCCCCCCCCCC(=O)[O][Sn]([CH2]CCC)([CH2]CCC)[O]C(=O)CCCCCCCCCCC`, the Potency entry in assay [1], in assay [2], in assay [3], in [4], in [5] and in assay [6] was “inactive” throughout. In addition, the Potency entry in [7], in assay [8], in assay [9] and in assay [10] was “inactive” in each case.

As to `Cc1[nH]cnc1CN1CCc2c(c3ccccc3n2C)C1=O`, the Potency entry in assay [1], in assay [2], in assay [3], in assay [4], in assay [5] and in [7] was “inactive” in each case. Moreover, the Potency entry in assay [8], in [9] and in [10] was “inactive” throughout.
